# ChEMBL document CHEMBL4513216, “Probing the Open Global Health Chemical Diversity Library for Multistage-Active Starting Points for Next-Generation Antimalarials” (ACS Infect Dis, 2020)
# About 8,600 (12%) of roughly 69,000 compounds showed an effect of 50% or more. This excerpt belongs to a sample that is enriched for strong results.
# System: Plasmodium berghei
# Experiment: Screen against P. berghei liver stage (PbLuc), transformed with Luciferase, at 10uM
# Assay type: functional, HepG2
# Conditions: tested at 10 uM
row,SMILES,INHIBITION [%]
1,O=C(Cc1ccccc1F)N1CCCCC1c1ccn2ccnc2n1 (stereo not given),51.5
2,Cc1noc(C2CCN(C(=O)Nc3ccc(N(C)C)nc3)CC2)n1,24.95
3,CNC(=O)N1CC[C@@H]2CN(Cc3cccc(Cl)c3)S(=O)(=O)[C@@H]2CC1,-2.17
4,O=C(C1CCOC1)N1CC[C@@H](O)[C@@H]1Cc1ccccc1 (stereo not given in full),10.7
5,CCOc1ccc(C(=O)CCC(=O)NCc2csc(N)n2)cc1C,56.1
6,Cc1ccsc1C(=O)N1CCCn2nnc(Cn3cccn3)c2C1,60.3
7,Cc1noc(C)c1-c1nc(C2CCCN(C(=O)C(C)C)C2)ccc1CO (stereo not given),48.1
8,COC[C@@]12CCC[C@@H]1CN(C(=O)CN(C)C)C2,56.4
9,CN1CCCN(C[C@@H]2CN(C(=O)CC3CCC3)C[C@@H]2CO)CC1,-6.91
10,Cc1c(C(=O)N(C)c2ccccc2)cccc1N(C)S(C)(=O)=O,22.07
11,CC(NC(=O)NCCNc1ccccn1)c1cccs1 (stereo not given),19.6
12,Cc1cc(C(=O)N(CC(C)C)CC(O)c2ccc(F)cc2)[nH]n1 (stereo not given),-36.4
13,O=C(c1cccnc1)N1CCc2c(nc(N3CCCC3)[nH]c2=O)C1,46
14,O=C(NCC1CCN(CCc2ccccc2)C1)c1c(F)cccc1F (stereo not given),45.1
15,O=C(CCn1cccn1)N1CCSCC1,4.55
16,c1nc2c(c(NCCCn3cncn3)n1)CCN(CC1CCOC1)CC2 (stereo not given),31.6
17,CNC(=O)Cn1ccc2ccc(NC(=O)C(C)CSC)cc21 (stereo not given),29.6
18,CC(C)(C)OC(=O)N1CCC(C(=O)NCc2cc3ccccc3[nH]2)C1 (stereo not given),-8.4
19,O=C(C[C@@H]1COC[C@H]2CN(CC3CC3)C[C@@H]12)NCc1cccnc1,53.4
20,O=C(N1CCCO1)[C@@]12CCO[C@@H]1CCN(Cc1ccc(F)cc1)C2,-47.8
21,CC(Oc1cccc(Cl)c1)C(=O)Nc1cnn(CCN(C)C)c1 (stereo not given),60
22,c1cncc(-c2noc(CCNc3ncnc4c3CCNCC4)n2)c1,19.4
23,Cc1nonc1C1CCCN1Cc1ccc(C(=O)Nc2nccs2)cc1 (stereo not given),56.6
24,Cc1cc(C(=O)NC2CCC3(CCC(=O)N3CC3CC3)CC2)no1 (stereo not given),-1.12
25,Fc1ccc(OCCCN2CCCC(Cn3cncn3)C2)cc1 (stereo not given),5.9
26,Nc1nnnn1NCc1cccc2ccccc12,23.4
27,O=C([C@@H]1CC[C@@H]2[C@@H](CCN2CCOCc2ccccc2)O1)N1CCCC1,32.1

row,SMILES,INHIBITION [%]
1,C[C@@H]1CN(Cc2ccncc2)C[C@@]1(O)C1CC1,3.19
2,CCOCC1CN(CC2CC2)Cc2nn(C)cc21 (stereo not given),52
3,Cc1n[nH]c(C)c1CCc1n[nH]c(=O)n1Cc1cccs1,-54.9
4,Cc1n[nH]c(C)c1NC(=O)CCc1cccc(C2CCCN(C)C2)n1 (stereo not given),29.3
5,COc1cc(C#N)ccc1OCC(=O)NS(=O)(=O)c1ccccc1,50.6
6,O=C(NCC1(O)CCC1)c1c(O)cc(F)cc1F,59.5
7,Cc1ccc(C2CSCCN2CCS(C)(=O)=O)cc1 (stereo not given),34
8,Cc1sc(C(=O)NS(C)(=O)=O)cc1-c1ccc(F)cc1,32.7
9,CC(C)(C)n1nc(C(=O)NC2CCN(CC(N)=O)CC2)cc1C1CC1,5.03
10,COc1ccc(CN(C)Cc2ccnc(C3CCCO3)n2)cc1 (stereo not given),21.95
11,CC(C)CO[C@@H]1CC[C@H]2[C@H]1OCCN2S(=O)(=O)C1CC1,28.3
12,c1ccc(-n2cc(CNC3CCc4ncnn4C3)nn2)cc1 (stereo not given),41.45
13,CC(C)N(C)CC(=O)N(C)Cc1nc(C(F)(F)F)cs1,22.7
14,Cc1noc2nc(C3CCCN(Cc4ccncc4)C3)cc(C(F)F)c12 (stereo not given),34
15,CN(C)c1cc(C2CCCN(Cc3cnn(C)c3)C2)ccn1 (stereo not given),3.85
16,COCCNc1nnc(S(=O)(=O)CCC(C)(C)C#N)s1,52.1
17,CC(=O)N1CCN(c2cncc(C3CCNCC3)n2)CC1,16.5
18,CCn1nc(C)cc1C(=O)OCCNc1ncnc2ccccc12,83.2
19,CC(=O)N1CCN(Cc2ccc3c(c2)OCCO3)CC(O)C1 (stereo not given),15.8
20,Cn1nc(CN2CCCCC2)c2c1CN(C(=O)c1cccc(Cl)c1)C2,-41.8
21,Clc1cc(N2CCC(N3CCCC3)CC2)nc2[nH]ccc12,51.5
22,Cc1nn(C)c(C)c1-c1cnc(C2CCCN(S(C)(=O)=O)C2)cn1 (stereo not given),-6.92
23,CC(C)COC[C@H]1CC[C@H]2[C@H](CCN2C(=O)c2ccncc2F)O1,53
24,CN(CC(=O)Nc1nncs1)CC1CCCN1c1cccnn1 (stereo not given),3.77
25,O=C(NCC1CC1)C1CCC2(CCN(C(=O)c3ccco3)CC2)O1 (stereo not given),-25.8
26,O=C(c1cc2cc(I)ccc2[nH]1)N1CCC(Nc2cccnn2)CC1,9.54
27,COCCN1CCCC(c2nccnc2-c2cccc(Cl)c2)C1 (stereo not given),12.75

row,SMILES,INHIBITION [%]
1,Cc1cc(C(F)(F)F)nn1CCCNC(=O)C1CCCO1 (stereo not given),60.4
2,CCOCc1cccc(NCc2c[nH]nc2-c2cccnc2)c1,49.1
3,O=C(O)c1cc(NS(=O)(=O)c2ccc(Cl)s2)ccc1N1CCOCC1,20
4,CCc1ccc(CN2C[C@@H]3COC[C@H](NS(C)(=O)=O)[C@@H]3C2)o1,-12.2
5,c1ccc(-c2nnc(CN3CCOC(Cn4cccn4)C3)o2)cc1 (stereo not given),0.914
6,CNS(=O)(=O)c1ccc(CNC(=O)Nc2cc(C)on2)s1,24.3
7,COc1ccc(F)cc1C(=O)N1CCn2c(nnc2C(F)(F)F)C1,6.33
8,Cc1nsc(C(=O)NCCc2ccccc2)n1,-67.9
9,Fc1ccc(OC2CCN(CCn3cncn3)CC2)cc1,-5.69
10,Nc1ncccc1CN1CCOCC1CC(=O)NCc1ccccn1 (stereo not given),47.6
11,Cc1csc(NC(=O)c2cnc(C3CCCN(C)C3)cn2)n1 (stereo not given),71.3
12,CCN(CC)C(=O)c1cc(C2CCCN2C)ccn1 (stereo not given),47.2
13,O=C(CC1CC1)N1C[C@@H](O)[C@H](N2CCN(c3ccccc3)CC2)C1,30.25
14,c1ccc(-n2nnnc2NCc2ccc3c(c2)OCO3)cc1,64.5
15,O=C(CCn1cnnc1)N1CCCC(c2ncc[nH]2)C1 (stereo not given),-12.2
16,Cc1ncsc1C(=O)OCCN1CCCc2ccccc21,41.3
17,Cn1ccnc1C(=O)NC[C@H]1OC[C@@H]2CCN(S(C)(=O)=O)C[C@@H]21,52.1
18,COc1ccc(CN(C)C(=O)NC(C)c2nncn2C)cc1F (stereo not given),-24.7
19,CS(=O)(=O)NCCN(CCCO)C1CCc2ccccc21 (stereo not given),51.7
20,CCn1ccc(NC(=O)CCc2c(C)noc2C)n1,38.7
21,COC(=O)c1ccc(N(C(=O)c2cccnc2C)C(C)C)c(C)c1,-4.63
22,CN(CCc1noc(C2CC2)n1)C(=O)C1(N2CCCC2)CCCC1,10.7
23,CCS(=O)(=O)N1CCC2(CC(=O)N(c3ccccc3C)C2)C1 (stereo not given),-25.8
24,CC(C)(CO)Nc1c(NCc2ccncc2)c(=O)c1=O,32.8
25,O=C1C(Sc2nnnn2C2CC2)CCN1c1ccccc1Cl (stereo not given),11.4
26,c1cnc(N2CCC3(CCCN(CC4CCCCC4)C3)C2)cn1 (stereo not given),63
27,CN(C)CCOCC1CN(Cc2ccoc2)Cc2nnn(C)c21 (stereo not given),18.5

row,SMILES,INHIBITION [%]
1,CN(C)C(=O)COC[C@]12COC[C@H]1CN(Cc1ccco1)C2,-3.33
2,COc1ccc(C(C)NC(=O)Cn2ccc(=O)n(C)c2=O)cc1F (stereo not given),-29.8
3,N#Cc1cccc(N2CCCC(CO)(CCOc3ccccc3)C2)n1 (stereo not given),25.7
4,COCC1CN(S(=O)(=O)C2CC2)Cc2ncn(CC3CC3)c21 (stereo not given),51
5,COCc1nn(C(C)C)c2c1CCN(Cc1ccc(C)s1)C2,-6.53
6,Cc1nonc1NC(=O)C1SCCc2ccccc21 (stereo not given),-92.8
7,CC(C)Nc1cccc(CNC(=O)N2CCCC2)c1,24.2
8,CCC1=N[C@@]2(CC[C@@H]3CN(CC(=O)N(C)C)C[C@@H]32)C(=O)N1CC1CC1,-3.95
9,Cc1cccc(CN2C(=O)CCC23CCN(Cc2cccn2C)CC3)n1,24.9
10,Cc1c[nH]nc1C1CN(c2ncccn2)CCO1 (stereo not given),14.575
11,Cc1noc(C)c1CN1CCC2(COCc3cnc(N(C)C)nc32)C1 (stereo not given),1.9
12,O=C1Nc2ccccc2CNC12CCN(CC1CCNC1)CC2 (stereo not given),29.2
13,NC(=O)C(NCc1nn(-c2ccccc2)c2c1CCC2)c1ccccc1 (stereo not given),8.15
14,CCc1noc(C(C)N2CCN(c3ccc(C#N)cc3F)CC2)n1 (stereo not given),-17.4
15,c1cnc(N2CCC3(CCN(Cc4ccncc4)CC3)CC2)nc1,21.6
16,Cc1cc(N2CCN(C(=O)c3cnn(C(C)C)c3)CC2)cc(C)n1,3
17,CCN(C)S(=O)(=O)NCC1CCCN(Cc2ccccc2F)C1 (stereo not given),1.74
18,COc1cccc(-c2ncc(CN3C[C@H]4CC[C@@H](C3)N(C)C4=O)s2)c1,78.9
19,CCS(=O)(=O)Nc1cnn(Cc2cccc(C)c2)c1,-2.64
20,O=C(CN1CCCC1Cn1cncn1)NCCOc1ccc(F)cc1 (stereo not given),42.9
21,CC(C)CS(=O)(=O)N1C[C@@H]2C[C@H](C(=O)NCc3ccccc3)[C@H](C1)O2,9.48
22,c1ncn(CC2CCCN2Cc2csc(C3CCCCC3)n2)n1 (stereo not given),23.5
23,COCCN1CCC(CN(CC2CCCO2)C(=O)C2CCOCC2)CC1 (stereo not given),29.9
24,CN(C)C(=O)CN1CCCC(Cc2ccc(N3CCCC3)nn2)C1 (stereo not given),42.4
